Compounds with a hit are over-represented: about 2.3% of the library has one in this group of screens.
CHO-K1 Ca ag = M1 agonist counterscreen hit in parental CHO-K1 cells; Fluo-8 calcium fluorescence; scaled to maximal ATP response, vehicle zero; activation, % at 3 µM; hit rate 0.48% among 360,000; AID 602248; in the data active = activation above about 15%;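 also: untransfected CHO-K1 host cells lacking M1 receptor as counterscreen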
M1 PAM = human CHRM1 positive allosteric modulation; P11229; CHO-K1 hM1, Fluo-8 calcium fluorescence, ACh EC20; 0% = ACh EC20, 100% = maximal ACh; activation, % at 3 µM; hit rate 0.088% among 360,000; AID 588819; in the data active = activation above about 19%, passing the limit was not always enough
Target sequence (P11229 whole entry, looked up): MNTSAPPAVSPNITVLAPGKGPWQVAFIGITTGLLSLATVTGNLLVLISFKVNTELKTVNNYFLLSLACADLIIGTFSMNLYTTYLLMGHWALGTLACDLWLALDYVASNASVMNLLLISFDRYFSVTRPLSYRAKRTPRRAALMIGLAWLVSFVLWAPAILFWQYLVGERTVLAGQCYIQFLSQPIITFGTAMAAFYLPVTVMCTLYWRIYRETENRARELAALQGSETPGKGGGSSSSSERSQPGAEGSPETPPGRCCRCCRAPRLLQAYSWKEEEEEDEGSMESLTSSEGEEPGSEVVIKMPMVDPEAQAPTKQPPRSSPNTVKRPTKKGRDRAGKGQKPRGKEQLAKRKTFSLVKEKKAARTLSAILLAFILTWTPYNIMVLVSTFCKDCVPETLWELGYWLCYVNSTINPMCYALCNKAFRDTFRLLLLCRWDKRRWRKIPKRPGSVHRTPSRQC
CHO-K1 Ca antag = nonselective inhibitor or artifact in parental CHO-K1 cells; inhibition, % at 3 µM; hit rate 0.6% among 360,000; ATP-induced calcium, Fluo-8 fluorescence;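 active = inhibition above a per-plate cutoff, the plate's mean sample inhibition plus 3 SD, cut at about 24% in these data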;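 also: 0% = DMSO plus EC80 ATP and 100% = DMSO alone without ATP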
M1 PAM parental = M1 PAM counterscreen hit in parental CHO-K1 cells; ATP EC20, Fluo-8 calcium fluorescence; 0% at ATP EC20, 100% at ATP max; activation, % at 3 µM; hit rate 0.02% among 360,000;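 active = activation above the run cutoff, the mean activation of all test compounds plus 3 SD, cut at about 40% in these data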;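 also: peak over basal fluorescence ratio in a 140 s read after ATP addition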
M1 ag = agonists of human M1 muscarinic receptor | P11229 | CHO-K1 hM1, Fluo-8 calcium fluorescence, agonist mode; 0% DMSO, 100% acetylcholine EC100 | activation, % at 3 µM | hit rate 0.33% among 360,000 | AID 588814;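 active = activation above the run's mean compound activation plus 3 SD, cut at about 16% in these data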;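 also: peak over basal fluorescence ratio within a 140 s kinetic read after compound addition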
M1 antag = human CHRM1 antagonism; CHO-K1 hM1, Fluo-8 calcium fluorescence, ACh EC80 antagonist; inhibition, % at 3 µM; hit rate 1.3% among 360,000; AID 588852;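 active = percent inhibition above its own plate's cutoff, namely the mean of that plate's compound wells plus 3 SD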;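 also: peak over basal fluorescence ratio during 140 s after agonist addition; 0% = ACh EC80 plus DMSO and 100% = DMSO alone without agonist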
* = called active by the depositor; nt = no result shown.

SMILES	CHO-K1 Ca ag	M1 PAM	CHO-K1 Ca antag	M1 PAM parental	M1 ag	M1 antag
Cc1nn(C)cc1CNC(=O)c1cc2n(n1)C(C(F)(F)F)CC(c1cccs1)N2 (centres undefined)	3.2	-17.0	-4.6	-13.6	-2.9	23.3*
O=[N+]([O-])c1ccc(S(=O)(=O)N2CCN=C2SCc2ccc(F)cc2)cc1	0.6	5.8	-0.2	-3.2	-2.3	-6.2
O=C1CC(c2ccco2)CC2=C1C1c3ccccc3C(=O)N1c1ccccc1N2 (centres undefined)	1.4	-4.8	-6.9	4.2	-3.1	2.9
CN(CCO)CC(O)CN(c1ccccc1)c1ccccc1 (centres undefined)	4.9	-4.3	-11.4	10.4	-4.2	7.1
Oc1ccc(C=NC2CCCCC2)cc1	-0.1	11.7	4.0	-10.6	4.7	2.3
COc1ccc(CNc2ncnc3c2[nH]c2ccccc23)cc1	18.6*	-13.6	21.0	-10.8	6.0	37.0*
COC(=O)c1sc(N2C(=O)C(O)=C(C(=O)c3ccc(C)o3)C2c2cc(OC)ccc2OC)nc1C (centres undefined)	-0.1	2.2	-5.8	2.7	-1.6	-3.9
C=CCN(c1ccccc1OC)S(=O)(=O)c1cccc(C(=O)OCC(=O)c2c(N)n(C)c(=O)n(C)c2=O)c1	7.8	-21.2	2.4	-19.0	-2.7	31.4*
CCOC(=O)c1ccc(NC(=O)NC2CC3CCC(C2)N3)cc1 (centres undefined)	1.7	-22.3	-30.9	29.8	-5.8	59.5*
CC[C@@]1(C(=O)OC)N[C@H](CN(C)C(=O)COc2ccccc2)[C@@H]2C(=O)N(Cc3ccccc3)C(=O)[C@@H]21	-0.2	17.9	1.6	-11.3	1.3	-16.9
COc1ccc(C(CCNCc2ccc(OC(C)C)cc2)c2ccccc2OC)cc1 (centres undefined)	18.1*	9.7	14.2	-3.9	2.6	0.8
CN(CC/C=C1/c2ccccc2CSc2ccccc21)CCCO	2.2	-22.6	-6.0	16.3	-9.3	88.7*
Cc1ccc(CN(C(=O)c2ccc([N+](=O)[O-])cc2)C2CCS(=O)(=O)C2)o1 (centres undefined)	0.5	2.6	-5.3	13.5	-3.1	4.7
CC(=O)c1c(C)[nH]c(C(=O)OCCCCN2C(=O)c3ccccc3C2=O)c1C	9.5	-13.2	33.2*	-0.1	5.2	39.6*
O=C(Nc1nnc(-c2ccc3c(c2)CCCC3)o1)C1COc2ccccc2O1 (centres undefined)	-0.6	-3.5	25.5*	-10.3	-4.3	3.3
Nc1ccc2cc3[nH]c4cc(N)ccc4c3nc2c1	33.2*	-17.9	56.8*	-14.2	35.7*	57.1*
COC(=O)C1=C(CS(=O)(=O)c2cc(Cl)ccc2OC)NC(=O)NC1c1ccc(O)c(OC)c1 (centres undefined)	0.4	12.0	-14.9	19.3	-1.4	-10.9
Cc1nc(SCC(=O)NC2CCS(=O)(=O)C2)c2c3c(sc2n1)CCCC3 (centres undefined)	-0.2	-10.8	12.1	-27.7	-1.1	26.5*
CCOC(=O)C1CCN(Cc2ccc(C(=O)OC)cc2)CC1	0.2	-19.9	-16.3	13.6	43.1*	67.1*
CC1(C(=O)NS(=O)(=O)c2cccc(Cl)c2)CCN1C(=O)Cc1ccc(-c2ccccc2)cc1 (centres undefined)	0.9	0.6	-4.9	11.5	-4.0	-4.2
COC(=O)c1ccsc1NC(=O)CN1CCN(c2ncccn2)CC1	0.3	17.9	25.0*	-21.6	2.1	-6.3

Screening data as filed in PubChem BioAssay.
